Bioassay records: PubChem BioAssay, National Center for Advancing Translational Sciences (NCATS)
Sampled rows, rich in hits. Any-hit rate of the full collection: about 10%.
G9a inh: G9a (human) methyltransferase inhibition; Q96KQ7; G9a H3K9 monomethylation, AlphaScreen, 2 h; Potency, µM (titrated, usually from 102 µM), for inactives: at the top dose activity, negative = inhibition, most hits filed as inhibitors; hit rate 8.8% among 350,000; note: % is set by controls: 0 for no effect and ±100 for the full control effect; nearly all actives have a fitted effect of over 75% in size
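Signal arises when biotinylated H3K9 peptide, once monomethylated, bridges streptavidin donor and antibody-captured acceptor beads. Enzyme at 20 nM was preincubated 15 min with test compounds; peptide 500 nM and SAM 20 uM then reacted for 2 h.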
GLS inhibitor: inhibitors of human glutaminase (GLS); hit rate 0.21% among 410,000; AID 624170; Potency, µM (doses to about 45.5 µM), for the others: at the top dose activity change, negative = inhibition, most hits filed as inhibitors; GLS enzymatic activity, qHTS titration; note: % is set by controls: 0 for no effect and ±100 for the full control effect
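hKGA in 45 mM KH2PO4 pH 8.2, 0.02% Tween-20 with pin-transferred compounds; 1 mM L-glutamine (stock) plus glutamate oxidase/HRP/Amplex Red coupling added. Fluorescence read initially and after 30 min at RT.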
BAZ2B block: inhibitors of human BAZ2B bromodomain; Q9UIF8; AlphaScreen BAZ2B-H3K14Ac peptide displacement; Potency, µM (top dose mostly 114 µM), for the others: top-dose activity change, negative = inhibition, usual class: inhibitors; hit rate 4.4% among 360,000; AID 504333; note: % is set by controls: 0 for no effect and ±100 for the full control effect; nearly all actives have a fitted effect of over 60% in size
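Inhibition is scored as reduced AlphaScreen emission. The BAZ2B/b-H3(5-23)K14Ac complex (50 nM each) in PBS pH 7.4, 0.01% Tween-20 meets compound (up to 110 uM) for 30 min at RT before bead addition.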
JMJD2A Tudor: blocks the human JMJD2A Tudor domain; Potency, µM (series often up to 114 µM), for inactives: at the top dose activity change, negative = inhibition, usual class: inhibitors; AlphaScreen JMJD2A-Tudor / H3K4me3 peptide binding; hit rate 4.4% among 390,000; AID 504339; O75164; note: % is set by controls: 0 for no effect and ±100 for the full control effect; nearly all actives have a fitted effect of over 50% in size
HP1b chromo inh: blocks HP1-beta chromodomain binding to methylated histone tails; AlphaScreen HP1-beta / biotin-H3K9me3 peptide binding; AID 540317; hit rate 0.56% among 390,000; Potency, µM (top dose mostly 114 µM), without a hit: at the highest dose activity change, negative = inhibition, hits mostly inhibitors; P83916; note: nearly all actives have a fitted effect of over 70% in size
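AlphaScreen: HP1-beta (50 nM) preformed 30 min with biotin-H3(1-18)K9me3 peptide (50 nM) in PBS pH 7.4, 0.01% Tween-20. Compound added for 30 min at RT, then streptavidin donor/nickel chelate acceptor beads (10 ug/mL) for 30 min.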
* hit, by the source's call; ? = inconclusive; / = not tested or not shown; [ ] = dose if it differs, or a comment. Calls come from the whole dose curve; as a rule, active = well fitted curve in the direction sought with a large enough effect; inconclusive = small, poorly fitted or top-dose-only effect, or another doubt; inactive = no such curve, though single readings can be large; an effect the other way counts as inactive or inconclusive. Potency is the fitted concentration of half-maximal effect.

SMILES	G9a inh	GLS inhibitor	BAZ2B block	JMJD2A Tudor	HP1b chromo inh
O=c1[nH]c2ccccc2c(O)c1O	0.71µM*	5.6µM*	2%	50µM*	?
COc1ccc(C(=O)C2CCCN(C(=O)c3noc4c3CCCC4)C2)cc1F (stereo not drawn)	-25%	-12%	-2%	-3%	55%
CCOc1ccccc1CN1CCN(Cc2ccc3cc(F)ccc3n2)CC1CCO (stereo not drawn)	79µM*	1%	-31%	-14%	36%
CN(C(=O)CSc1nc2cc(C(=O)O)ccc2c(=O)n1Cc1ccccc1)C1CCS(=O)(=O)C1 (stereo not drawn)	50µM*	1%	-5%	-16%	19%
Cc1cccc(NC(=O)Nc2cccc(C#N)c2)n1	1%	0%	-5%	-28%	5%
COC(=O)CC1C(=O)NCCN1C(=O)CSc1nnc(Nc2ccc(C)cc2)s1 (stereo not drawn)	40µM*	-23%	8%	-1%	36%
COc1cc(/C=C2/C(=O)NN(c3ccc(C)c(Cl)c3)C2=O)cc([N+](=O)[O-])c1O	11µM*	-30%	32µM*	?	-18%
O=C(CSc1nc2ccccc2s1)NNC(=S)Nc1ccccc1	3.5µM*	14%	1%	-14%	5%
Cn1c(=O)c2[nH]c(-c3ccccc3)nc2n(C)c1=O	7%[59 µM]	/	8%	/	/
CNS(=O)(=O)c1ccc(NCC2COc3ccccc3O2)c([N+](=O)[O-])c1 (stereo not drawn)	16µM*	3%	50µM*	-25%[57.1 µM]	-16%
CN(C(=O)CSc1nc2ccccc2n1CC(=O)N(C)c1ccc(F)cc1)c1ccccc1	-21%[12.7 µM]	-7%	-13%	-17%	29%
CCO/C=C1/C(=O)N(Cc2ccccc2)C(=O)c2ccccc21	14µM*	13%	-3%	-24%	47%
CCN(C[C@H]1N[C@@](Cc2ccccc2)(C(=O)OC)[C@H]2C(=O)N(Cc3ccccc3)C(=O)[C@@H]12)C(=O)Nc1ccc(C(F)(F)F)cc1	/	-5%	/	-8%	44%
Cn1cccc1CC(=O)N/N=C/C=C/c1ccco1	13µM*	-1%	56µM*	?	?
CC(C)NC(=O)CSc1cn(CC(=O)N2CCCCCC2)c2ccccc12	-1%[59 µM]	2%	-10%	-23%	-8%
CCc1nc2oc3cc(OC)ccc3c(=O)c2c(=O)n1Cc1ccco1	32µM*	-9%	56µM*	?	28%
Cc1cc(C)cc(NC(=O)C(=O)NCC(c2ccc3c(c2)OCO3)N2CCN(C)CC2)c1 (stereo not drawn)	-5%[59 µM]	-4%	-21%	-12%	19%[57 µM]
Cc1nn(S(=O)(=O)c2ccccc2)c(C)c1S(=O)(=O)N1CCOCC1	79µM*	0%	-27%	-27%	43%[57 µM]
COCCN1C(=O)C(=O)/C(=C(/O)c2ccc3c(c2)OCCO3)C1c1ccc(C(=O)OC)cc1 (stereo not drawn)	?	13%	?	45µM*	-8%
CCC(C)NCCOc1ccc(C(C)(C)c2ccccc2)cc1 (stereo not drawn)	7.9µM*	-13%	?	2.8µM*	?
CC1CCN(S(=O)(=O)c2ccc3c(c2)N(CC(=O)NCCN2C(C)CCCC2C)C(=O)CS3)CC1 (stereo not drawn)	/	2%	-6%	-6%	14%
O=[N+]([O-])c1nn(-c2ccc3c(c2)OCCO3)n(O)c1=Nc1ccccc1	?	2%	40µM*	45µM*	-34%
COC(=O)c1[nH]c2cccc(OC)c2c1NC(=O)CCN1CCN(c2cccc(Cl)c2)CC1	50µM*	/	-39%	/	/
COc1cc(C(CCN2CCCC(C)C2)c2c(OC)cc(OC)c3c(C)cc(=O)oc23)cc(OC)c1OC (stereo not drawn)	/	/	/	-19%	?
CC(=O)/C(C[N+]1(C)CCCCC1)=N\O	?	6%	?	35µM*	-32%
C#CC(=O)CC1(CN(Cc2ccccc2)C(=O)OC(C)(C)C)CCCCC1	/	0%	/	?	-6%
